Results as given in PubChem BioAssay AID463173 (ICCB-Longwood Screening Facility, Harvard Medical School, 2010).
The whole screen tested about 52,000 compounds, of which about 4,300 (8.3%) were called active. Rule as the data show it: active = survival mostly below about 52% (no sharp cut-off); inactive = mostly above about 56%. For the sample, actives were picked, then their nearest neighbours and some compounds at random.

The molecules below were run on DeltatarO mutant (assay: S. aureus survival, RN4220 and DeltatarO strains – OD600, teichoic acid synthesis inhibitors, primary screen (AID 463173)). Conditions: S. aureus RN4220 wild type/DeltatarO growth, OD600, 18 h, hits give low values, screened at 18.75 µg/mL (by protocol).

| Compound | survival |
| --- | --- |
| CCc1cccc(C)c1Nc1c(-c2cccc(O)c2)nc2sccn12 | 105% (inactive) |
| COc1ccc(N2CC(C(=O)Nc3ccccc3-c3nc(-c4ccc(C)cc4)no3)CC2=O)cc1 (centres undefined) | 54% (active) |
| COc1ccccc1CNC(=O)c1ccc2c(c1)N(Cc1c(F)cccc1Cl)C(=O)CS2 | 43% (active) |
| CCN(c1ccc(OC)cc1)S(=O)(=O)c1nnc(NC(=O)c2ccccc2C)s1 | 37% (active) |
| Cc1ccc(C)c(OCCn2cc(C(=O)c3ccco3)c3ccccc32)c1 | 104% (inactive) |
| CCOc1ccc(-c2cc(NC(=O)c3ccc(C)cc3)c(C(=O)OC)s2)cc1 | 70% (inactive) |
| O=C1CCC(=O)N1c1ccccc1 | 98% (inactive) |
| Cn1c(-c2ccc3c(c2)OCO3)cnc1NCc1cc(Cl)ccc1O | 70% (inactive) |
| Cc1ccc(S(=O)(=O)N2CCN(Cc3ccc4c(c3)OCO4)CC2)cc1 | 70% (inactive) |
| CCCCc1ccc(-n2nc3ccc(NC(=O)c4cc5ccccc5o4)cc3n2)cc1 | 72% (inactive) |
| CCC(=O)N1c2ccccc2CC1C(=O)NCc1cccc(OC)c1OC (centres undefined) | 84% (inactive) |
| CCOc1ccc(NC(=O)c2c(NCc3cc(OC)c(OC)cc3OC)sc3c2CCCC3)cc1 | 74% (inactive) |
| COc1ccc2oc(=O)c(C(=O)NCCc3c(C)[nH]c4c(C)cccc34)cc2c1 | 47% (active) |
| CCOC(=O)c1cccnc1SCC(=O)Nc1ccc(C)cc1C | 79% (inactive) |
| COc1ccc2c(c1)-c1nc(NC(=O)c3ccc(Cl)cc3)sc1CC2 | 96% (inactive) |
| Cc1ccc2c(Sc3ccc(Cl)cc3)c(C(=O)N3CCCCC3)[nH]c2c1 | 85% (inactive) |
| O=C(Cn1c(=O)c2cccn2c2ccccc21)NCCc1ccccc1 | 62% (inactive) |
| Cc1ccc(NC(=O)CCNS(=O)(=O)c2cccs2)cc1F | 63% (inactive) |
| CCS(=O)(=O)N1CCc2cc(C(=O)Nc3cc(C)cc(C)c3)ccc21 | 80% (inactive) |
| Cc1ccc(OCc2nc(C#N)c(NCCc3ccccc3)o2)cc1 | 35% (active) |
| CC(=O)c1cccc(NC(=O)c2nc(-c3ccc(C)cc3)n3c2CCCCC3)c1 | 34% (active) |
| COc1ccccc1Nc1c2c(nc3ccc(NC(=O)c4cccc(F)c4)cc13)CCCC2 | 70% (inactive) |
| Cc1cc2oc(C(=O)Nc3c(C(=O)Nc4ccccc4)oc4ccccc34)cc(=O)c2cc1C | 106% (inactive) |
| COc1ccc(CCNC(=O)c2ccc3c(c2)N(Cc2ccc(F)cc2)C(=O)c2ccccc2S3(=O)=O)cc1OC | 104% (inactive) |
| CCOc1ccc(NC(=O)CCNS(=O)(=O)c2cccs2)cc1 | 51% (inactive) |
| COc1ccc(Br)cc1C(=O)Nc1ccc2oc(-c3cccnc3)nc2c1 | 117% (inactive) |
| Cc1ccc(CSC2=Nc3ccccc3C3=NC(CCC(=O)NCc4cccs4)C(=O)N23)cc1 (centres undefined) | 94% (inactive) |
| Cc1cc(N(CCO)Cc2ccccc2)n2nc(-c3ccc(C(C)(C)C)cc3)nc2n1 | 48% (inactive) |
| COc1cccc(-n2nnc3c(sc4nc(C)cc(C)c43)c2=O)c1 | 91% (inactive) |
